14 compounds from PubChem BioAssay can be followed below.

Assay [1] in a line: inhibitors of TNFa-induced NFkB p65 translocation, primary screen, imaging, HUVEC, MLSMR starter and 10KST1 sets (AID 438;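 active = inhibition above 20% together with a positive visual image hit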;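 also: compound added about 3h40 before a 20 min TNFalpha stimulation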;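 as to inhibition: signal is the nuclear over cytoplasmic p65 intensity ratio per well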). The settings on record: HUVEC TNFa-induced p65 nuclear translocation; cell count: measured here: nuclei count (cytotoxicity indicator), at 2.08 µM; inhibition: at 2 µM, stronger effect = higher value, 0% TNFa-plus-vehicle, 100% no-TNFa wells.
Assay [2] in a line: reduction of polyQ htt aggregates in cells – imaging, exon1htt(103Q)mCFP cells, high-content imaging, primary screen (AID 483).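 Also: compound exposure lasted 3 days before fixation.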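 As to nuclei count: percent of the per-plate median nuclei count of sample wells.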 Conditions: exon1htt(103Q)mCFP cell line, aggregate imaging, at 2 µM; inhibition of aggregation: stronger effect = higher value; nuclei count: measured here: cell count, toxicity.
The nature of assay [3]: endothelial E-selectin expression blockers – imaging, HUVEC, immunofluorescence, MLSMR starter and 10KST1 sets, primary screen (AID 487;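 active = visually confirmed hit in the image check and inhibition above 20%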;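 as to inhibition: signal is fraction of cell area covered by stained E-selectin grains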;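 as to nuclei count: 100% = median nuclei count of all wells on the same plate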). Conditions: HUVEC TNFalpha-induced E-selectin immunofluorescence imaging, at 2 µM; inhibition: stronger effect = higher value; nuclei count: measured here: cell number, toxicity.
Assay [4] has as its target Voltage-gated potassium channel subunit beta-2 (Rattus norvegicus) (UniProt P62483). Nature of the assay: inhibitors of rat Kvbeta2 reductase activity – biochemical, NADPH fluorescence, primary screen (AID 622;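 active = fluorescence slope higher than the sample average by over 3 SD, cut at about -0.22 in these data, passing the limit was not always enough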;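 also: slope of raw intensity against log time taken from 70 to 1610 s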). The settings on record: recombinant KvBeta, 4-cyanobenzaldehyde reduction, at 10 µM, stronger effect = higher value.
Assay [5] has the same target. Nature of the assay: enhancers of rat Kvbeta2 NADPH turnover – biochemical, NADPH fluorescence, primary screen (AID 623;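 active = NADPH fluorescence slope more negative than the mean of all samples by about 3 SD, 99.7% confidence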;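 also: fluorescence intensity change per second fitted from 20 to 320 s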). Conditions: Recombinant KvBeta, NADPH fluorescence decrease slope, 10 min; at 10 µM; stronger effect = lower value.
The target in assay [6] is Alpha-2C adrenergic receptor (Homo sapiens) (UniProt P18825). Nature of the assay: compounds altering alpha2C-coupled GIRK flux – cell-based, HEK293 alpha2C/GIRK1/2, thallium flux, primary screen (AID 624;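 active = fluorescence slope after compound addition differing from the mean of all screened samples at 99.7% confidence, in either direction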;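 also: slope of fluorescence ratio to pre-addition baseline per second over 15 to 24 s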). The settings on record: thallium flux BTC fluorescence, at 10 µM, actives lie on both sides.
Alpha-2C adrenergic receptor (Homo sapiens), sequence (P18825 whole entry, looked up): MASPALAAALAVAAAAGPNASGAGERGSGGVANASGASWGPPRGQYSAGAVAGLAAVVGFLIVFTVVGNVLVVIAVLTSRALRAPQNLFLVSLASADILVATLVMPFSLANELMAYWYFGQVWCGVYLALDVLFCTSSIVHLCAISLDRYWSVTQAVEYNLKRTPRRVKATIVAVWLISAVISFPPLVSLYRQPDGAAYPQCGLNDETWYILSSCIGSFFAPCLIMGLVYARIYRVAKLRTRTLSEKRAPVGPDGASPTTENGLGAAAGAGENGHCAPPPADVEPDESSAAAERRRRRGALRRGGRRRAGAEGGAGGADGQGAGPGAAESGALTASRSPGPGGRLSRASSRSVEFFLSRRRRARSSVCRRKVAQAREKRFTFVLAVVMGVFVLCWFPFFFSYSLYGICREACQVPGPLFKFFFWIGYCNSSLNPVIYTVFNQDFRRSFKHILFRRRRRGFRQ
A short description of assay [7]: blockers of RIG-like receptor reporter activation – cell-based, Sendai virus stimulus, luciferase, 10K MLSCN set, TLR/RLR signaling modifier project, primary screen (AID 602276;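 active = inhibition at or above 50% at 10 µM; inactive = inhibition below 50%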;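 also: firefly luciferase from ISG56 promoter only with Renilla not read in this screen; 0% = Sendai virus plus DMSO and 100% = medium plus DMSO without virus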). The settings on record: HEK293 RL24 IRF3 luciferase reporter, at 10 µM, stronger effect = higher value. In general terms: A reporter such as luciferase makes a cellular process visible.
A short description of assay [8]: TLR3 IRF3 reporter activation blockers – cell-based, poly I:C stimulus, luciferase, 10K MLSCN set, primary screen (AID 602277;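 active = inhibition of the reporter signal at or above 50%; inactive = inhibition below 50%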). The settings on record: HEK293-TLR3 RL24 IRF3 luciferase reporter, at 10 µM, stronger effect = higher value.

Molecules are shown by their SMILES. The source made the active and inactive calls.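 The calls were made as follows, unless noted: active = visual image review flags a hit and inhibition of aggregation exceeds 20%; inconclusive = visual hit but inhibition at or below 20%; inactive = no hit on visual image review.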

Voltage-gated potassium channel subunit beta-2 (Rattus norvegicus), sequence (P62483 whole entry, looked up): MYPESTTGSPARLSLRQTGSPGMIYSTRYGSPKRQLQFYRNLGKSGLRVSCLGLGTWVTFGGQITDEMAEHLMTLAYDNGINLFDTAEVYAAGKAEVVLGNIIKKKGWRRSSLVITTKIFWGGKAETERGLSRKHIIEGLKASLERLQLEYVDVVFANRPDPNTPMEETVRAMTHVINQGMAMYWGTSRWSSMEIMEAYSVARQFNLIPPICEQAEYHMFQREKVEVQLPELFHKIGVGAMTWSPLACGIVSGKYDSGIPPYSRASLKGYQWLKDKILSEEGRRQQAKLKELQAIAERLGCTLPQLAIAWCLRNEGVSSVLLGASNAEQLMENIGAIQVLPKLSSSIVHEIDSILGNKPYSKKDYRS

As to `Cc1nc2ccc(Br)cn2c1NC(C)(C)C`, in assay [1], the cell count was 209. The inhibition in assay [1] was 12.8% (inactive); in assay [3], -2.7% (inactive); in assay [7], -1.2% (inactive); in assay [8], 3.15% (inactive). For the same compound, the inhibition of aggregation in assay [2] is -17.9% (inactive). For the same compound, the nuclei count is 103% in assay [2] and 102% in assay [3]. Further, the fluorescence slope in assay [4] is -0.531 (inactive). Besides, the NADPH fluorescence slope in assay [5] was -2.1e-05 (inactive). For the same compound, in assay [6], the slope is 0.00552 (inactive).

Take `CC1CN(C(=O)CSc2nnc(-c3ccc(Cl)cc3)n2C)CC(C)O1` (centres undefined): in assay [1], the cell count worked out at 345. The inhibition in assay [1] is 1.1% (inactive); in assay [3] it was -122% (inactive); in assay [7] it was -5.39% (inactive); in assay [8] it was -17.3% (inactive). In addition, the inhibition of aggregation in assay [2] was -13.2% (inactive). For the same compound, the nuclei count in assay [2] was 91.5%; in assay [3] it was 124%. Also, in assay [4], the fluorescence slope is -0.275 (inactive). Moreover, the NADPH fluorescence slope in assay [5] was -3.8e-05 (inactive). For the same compound, in assay [6], the slope was 0.00669 (inactive).

For the compound `COc1ccc(Cl)cc1-c1n[nH]c(=S)o1`, in assay [1], the cell count came to 546. Further, the inhibition was 8.2% (inactive) in assay [1], -86.8% (inactive) in assay [3], 20.2% (inactive) in assay [7] and 23.5% (inactive) in assay [8]. In addition, the inhibition of aggregation in assay [2] is -5.3% (inactive). Besides, the nuclei count was found to be 104% in assay [2] and 111% in assay [3]. The fluorescence slope in assay [4] was -0.378 (inactive). Also, the NADPH fluorescence slope in assay [5] is -3.6e-05 (inactive). In addition, the slope in assay [6] is 0.00602 (inactive).

As to `COc1ccc(C(=O)c2ccc(OC)c(N)c2)cc1N`, the cell count in assay [1] came out at 298. In addition, the inhibition is -11.7% (inactive) in assay [1], -187% (inactive) in assay [3], 35% (inactive) in assay [7] and 27.2% (inactive) in assay [8]. In assay [2], the inhibition of aggregation was -64.9% (inactive). Further, the nuclei count in assay [2] came out at 3.2%; in assay [3] it was 111%. Besides, the fluorescence slope in assay [4] was -0.465 (inactive). Besides, the NADPH fluorescence slope in assay [5] was -7.4e-05 (inactive). For the same compound, the slope in assay [6] is 0.00541 (inactive).

Turning to `Cc1c2cnn(CC(=O)N3CCN(c4ncccn4)CC3)c(=O)c2c(C)n1Cc1ccc(F)cc1`, the cell count in assay [1] is 405. The inhibition is -9.2% (inactive) in assay [1], -130% (inactive) in assay [3], -14.2% (inactive) in assay [7] and -8.56% (inactive) in assay [8]. Besides, in assay [2], the inhibition of aggregation was 4.7% (inactive). The nuclei count in assay [2] worked out at 99.5%; in assay [3], 118%. The fluorescence slope in assay [4] is -0.371 (inactive). Besides, the NADPH fluorescence slope in assay [5] is -3.3e-05 (inactive). For the same compound, the slope in assay [6] was 0.00444 (inactive).

As to `O=C(c1ccco1)N1CCN(C2=NS(=O)(=O)c3ccccc32)CC1`, in assay [1], the cell count was determined as 596. The inhibition was -18.6% (inactive) in assay [1], -3% (inactive) in assay [3], 4.61% (inactive) in assay [7] and 31.2% (inactive) in assay [8]. Also, the inhibition of aggregation in assay [2] was -11.3% (inactive). Besides, the nuclei count in assay [2] stood at 105%; in assay [3] it was 104%. In assay [4], the fluorescence slope is -0.463 (inactive). The NADPH fluorescence slope in assay [5] is -1.3e-05 (inactive). The slope in assay [6] is 0.00424 (inactive).

For the compound `CC(=O)NC(Cc1ccccc1)C(=O)NC1CCN(C(=O)c2cnccn2)CC1` (centres undefined), in assay [1], the cell count was found to be 991. The inhibition in assay [1] is -1% (inactive); in assay [3], -54.3% (inactive); in assay [7] it was 12.1% (inactive); in assay [8], 28.6% (inactive). Moreover, the inhibition of aggregation in assay [2] was -7% (inactive). In addition, the nuclei count in assay [2] came out at 136%; in assay [3], 120%. Further, the fluorescence slope in assay [4] was -0.48 (inactive). In assay [5], the NADPH fluorescence slope was -2.5e-05 (inactive). For the same compound, in assay [6], the slope was 0.00556 (inactive).

Take `Cc1ccc(-n2c(-c3ccncc3)nnc2-c2cccs2)cc1`: the cell count in assay [1] came out at 456. In addition, the inhibition in assay [1] was -3.2% (inactive); in assay [3] it was -55.2% (inactive); in assay [7], 11.8% (inactive); in assay [8], 12.5% (inactive). In addition, the inhibition of aggregation in assay [2] is -22.5% (inactive). Also, the nuclei count in assay [2] is 104%; in assay [3], 119%. Moreover, in assay [4], the fluorescence slope is -0.384 (inactive). In assay [5], the NADPH fluorescence slope is -4.2e-05 (inactive). In addition, the slope in assay [6] is 0.0046 (inactive).

As to `CCN(CC)S(=O)(=O)c1ccc(NC(=O)CN(c2cccc(F)c2)S(C)(=O)=O)cc1`, the cell count in assay [1] was 426. For the same compound, the inhibition in assay [1] is 1.1% (inactive); in assay [3] it was -25.3% (inactive); in assay [7], 8.61% (inactive); in assay [8], 18.3% (inactive). Besides, the inhibition of aggregation in assay [2] was -25.1% (inactive). Further, the results for the nuclei count in assay [2] and in assay [3] were 107% and 98.6%, respectively. Moreover, in assay [4], the fluorescence slope is -0.449 (inactive). Also, the NADPH fluorescence slope in assay [5] was 2.5e-05 (inactive). Further, in assay [6], the slope was 0.00334 (inactive).

For `Cc1nc2scc(-c3cccs3)c2c(=O)n1-n1cccc1`, in assay [1], the cell count is 506. The inhibition was 10.6% (inactive) in assay [1], -398% (inactive) in assay [3], 4.56% (inactive) in assay [7] and 18.4% (inactive) in assay [8]. In assay [2], the inhibition of aggregation was 10.9% (inactive). Besides, the nuclei count is 102% in assay [2] and 140% in assay [3]. In addition, in assay [4], the fluorescence slope is -0.333 (inactive). The NADPH fluorescence slope in assay [5] is 1.9e-05 (inactive). Moreover, in assay [6], the slope was 0.00572 (inactive).

Take `CCC(C(=O)OCC(=O)Nc1c(C)n(C)n(-c2ccccc2)c1=O)c1ccccc1` (centres undefined): in assay [1], the cell count is 640. Further, the inhibition was 6.8% (inactive) in assay [1], -53% (inactive) in assay [3], 7.71% (inactive) in assay [7] and 15.4% (inactive) in assay [8]. Besides, the inhibition of aggregation in assay [2] was 5.9% (inactive). In addition, the values for the nuclei count in assay [2] and in assay [3] were 89.5% and 122%, respectively. The fluorescence slope in assay [4] is -0.539 (inactive). The NADPH fluorescence slope in assay [5] is 5.3e-06 (inactive). Moreover, in assay [6], the slope is 0.00674 (inactive).

In the case of `CCN(Cc1cc2cc(OC)ccc2[nH]c1=O)C(=O)c1ccncc1`, in assay [1], the cell count stood at 458. Also, the inhibition in assay [1] was -1% (inactive); in assay [3], -34.1% (inactive); in assay [7], 13.5% (inactive); in assay [8], 20.1% (inactive). In assay [2], the inhibition of aggregation was -12.3% (inactive). Further, the nuclei count in assay [2] is 111%; in assay [3], 198%. Moreover, the fluorescence slope in assay [4] was -0.498 (inactive). For the same compound, the NADPH fluorescence slope in assay [5] is 4.7e-05 (inactive). Moreover, the slope in assay [6] was 0.00638 (inactive).

Consider `COc1cc(C(=O)OC(C)CN2CCCC2)cc(OC)c1OC` (centres undefined), for which, in assay [1], the cell count was found to be 286. The inhibition was 2.9% (inactive) in assay [1], 30.9% (inactive) in assay [3], 5.11% (inactive) in assay [7] and 11.1% (inactive) in assay [8]. Moreover, the inhibition of aggregation in assay [2] was -4.1% (inactive). Further, the nuclei count in assay [2] and in assay [3] was 101% in each case. For the same compound, the fluorescence slope in assay [4] is -0.324 (inactive). The NADPH fluorescence slope in assay [5] is -5.1e-05 (inactive). In assay [6], the slope is 0.00369 (inactive).

Regarding `COc1ccc(S(=O)(=O)N2Cc3ccccc3CC2C(=O)Nc2ccc(O)cc2)cc1OC` (centres undefined), the cell count in assay [1] is 772. The inhibition is -2.9% (inactive) in assay [1], -42.8% (inactive) in assay [3], 8.15% (inactive) in assay [7] and 29.5% (inactive) in assay [8]. Besides, the inhibition of aggregation in assay [2] was -7.4% (inactive). The nuclei count in assay [2] worked out at 119%; in assay [3] it was 114%. In addition, in assay [4], the fluorescence slope was -0.556 (inactive). Moreover, the NADPH fluorescence slope in assay [5] is -6e-05 (inactive). Moreover, the slope in assay [6] was 0.0071 (inactive).

By inhibition is commonly meant the relative decrease from the control value, in per cent.
